Data published in the supplement of paper PMC6555819.

Key:
Test in all cases: PBM binding z-score (relative to random genomic background probes); higher = stronger binding; sequences stand for … in GC…GCGATTGACAGCGTAGAATGAAGG
[1] = system: FXR:RXRa (NR concentration 270 nM, RXRa partner concentration 90 nM)
Method in brief: (§1)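 Antibodies against each partner of ligand-free nuclear receptor dimers (one per run) detected binding on custom Agilent 4×180K protein-binding microarrays after 1 h incubation. The double-stranded probes had 34-nt variable regions carrying direct-repeat seeds, single-nucleotide variants, half-site ablations and random human genomic background sequences. Binding z-scores, from regression-normalized fluorescence, use the random background probes as reference.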

[2] = system: LXRa:RXRa (NR concentration 270 nM, RXRa partner concentration 90 nM)
Method in brief: as §1

[3] = system: LXRa homodimer (NR concentration 270 nM)
Method in brief: as §1

[4] = system: LXRb:RXRa (NR concentration 270 nM, RXRa partner concentration 90 nM)
Method in brief: as §1

[5] = system: LXRb homodimer (NR concentration 270 nM)
Method in brief: as §1

[6] = system: PPARa:RXRa (NR concentration 270 nM, RXRa partner concentration 90 nM)
Method in brief: as §1

[7] = system: PPARg:RXRa (NR concentration 180 nM, RXRa partner concentration 90 nM)
Method in brief: as §1

[8] = system: PPARg:RXRa 270nM:90nM, anti-RXR (NR concentration 270 nM, RXRa partner concentration 90 nM)
Method in brief: as §1

[9] = system: PPARg:RXRa 30nM:10nM, anti-RXR (NR concentration 30 nM, RXRa partner concentration 10 nM)
Method in brief: as §1

[10] = system: PPARg:RXRa 90nM:30nM, anti-RXR (NR concentration 90 nM, RXRa partner concentration 30 nM)
Method in brief: as §1

Sequence | PBM binding z-score [1] | PBM binding z-score [2] | PBM binding z-score [3] | PBM binding z-score [4] | PBM binding z-score [5] | PBM binding z-score [6] | PBM binding z-score [7] | PBM binding z-score [8] | PBM binding z-score [9] | PBM binding z-score [10]
AGTCAATGTTCATCTAGGTAACGTAAGATATGCT | -0.0895 | -0.35 | -0.229 | -0.0742 | -0.311 | 0.296 | 0.881 | -0.0872 | -0.0799 | -0.00272
CTCGAAAGGTCGGTTGGGGTGAGTATACGGATAA | 3.34 | 2.38 | 0.622 | 2.86 | 1.41 | 3.38 | 0.807 | 1.47 | 0.13 | 0.958
CAAACAAGGTCAAGAGGTCAAAGTCCGCTTCCCG |  |  | 7.29 |  | 2.87 |  | 8.71 | 8.05 | 6.08 | 7.7
CCTATTAGTTGAGCATAAGGGCAACCGAAGCTCG | 0.0961 | -0.117 | 0.193 | -0.0125 | 0.346 | 0.124 | 0.333 | 0.305 | -0.0457 | 0.368
TATCCTAGGTCATTGGGCCAGTATAGTACGCATC | 4.8 | 6.02 | 5.49 | 3.44 | 2.48 | 4.44 | 5.45 | 4.94 | 2.33 | 4.11
GCAGACAGGTGAAACGCAGGTAACTCAAGGTGGC | -0.175 | 0.4 | -0.42 | -0.165 | -1.28 | 0.892 | 0.604 | -0.0904 | -0.0664 | -0.118
CATACAGGGTCAGATAGGCCAGAGTAGGGACGGC | 4.34 | 3.14 | 0.146 | 2.31 | 0.65 | 4.26 | 3.15 | 2.6 | 0.58 | 1.71
CCACCAAGGTGAACAAGGTCGTTGATTACTATTC | 1.47 | 1.57 | 0.468 | 2.04 | -0.359 | 2.63 | 1.21 | 1.23 | -0.313 | 0.583
CGTCAAAGTTCAAGGTAACGTGACAGAAAGCAGC | 5.87 | 5.39 | 2.53 | 3.27 | 0.738 | 4.34 | 4.02 | 4.9 | 2.23 | 3.9
GATACAGGGTCAGCTCGAGGCCAGAGTATGGAAA | 4.59 | 2.87 | -0.199 | 2.4 | -0.786 | 4.56 | 3.36 | 3.21 | 0.631 | 2.06
AGTCAAAGTTCATTTAGGTAACGTAAGATATGCT | 6.47 | 6.25 | 6.58 | 4.2 | 3.14 | 4.58 |  | 6.05 | 2.98 | 5.09
TCATATAGGTGAACAGGTGAAAGTCCGTAAGTTA | 1.35 | 1.14 | 0.444 | 1.22 | 0.00841 | 3.47 | 4.77 | 4.6 | 4.3 | 4.44
GTAACAAGGTGAATAGGTCGTTGATGAGTAGGCG | 1.22 | 1.04 | 0.00254 | 0.69 | -0.186 | 2.9 | 2.64 | 2.88 | 1.27 | 2.48
ATCGAAAGGTCGACGAGGTGCGTATACACCGTTT | 4.16 | 2.96 | -0.0247 | 2.54 | 0.0651 | 4.07 | 2.24 | 2.73 | 0.695 | 1.53
ATATGTAGGTTAAGGGTCATTCTGGTTGGTTCGC | 5.42 | 4.75 | 3.48 | 4.51 | 1.56 | 6.65 | 11.4 | 9.66 | 10.5 | 11.5
CCTAGTTGGTCAGGAGGGCACACACCGGATATGA | 0.184 | 0.335 | 0.0656 | 0.24 | -0.0952 | 0.641 | 0.988 | 0.912 | 0.0866 | 0.594
ATCGAAAGGTCTTGAGGTGAGTATACAGAAAGGC | 0.305 | 0.206 | -0.36 | 0.394 | -0.0662 | 1.68 | 1.15 | 0.897 | 0.286 | 0.647
CCGACTGGGGCAGAAAGGTTAACATACCATCCGG | 0.257 | 0.795 | 0.102 | 1.32 | -1.1 | 2.45 | 1.92 | 2.76 | 1.1 | 2.38

Sequence | PBM binding z-score [1] | PBM binding z-score [2] | PBM binding z-score [3] | PBM binding z-score [4] | PBM binding z-score [5] | PBM binding z-score [6] | PBM binding z-score [7] | PBM binding z-score [8] | PBM binding z-score [9] | PBM binding z-score [10]
CCTATTGGGCCATCAGGTCATTGATATCAACGTT | 1.84 | 1.28 | 1.09 | 1.42 | -0.199 | 2.25 | 1.29 | 2.49 | 0.897 | 1.88
TCATATAGGTAAATGCTACGTGAAAGTCCGATCT | 0.931 | 0.681 | 0.145 | 0.726 | 0.254 | 0.91 | 0.924 | 2.02 | 3.64 | 2.58
TCATATAGGTAGTACAGGTGAAAGTCGGCATCTA | 1.11 | 1.01 | 0.38 | 0.84 | 0.0864 | 1.2 | 0.65 | 2.23 | 3.57 | 3.13
CGTCCAAGGTCAATGCTAGGTCTGTGAAAGCATT | 6.34 | 4.7 | 0.321 | 3.41 | 0.865 | 5.01 | 3.28 | 3.99 | 0.804 | 2.73
GTATCAAGGTGAATAGGTCGTTGATGAGTAGGCG | 0.903 | 1.1 | 0.272 | 0.689 | 0.229 | 2.65 | 2.43 | 2.76 | 1.16 | 2.08
ATCGAAAGGTTGTGAGGTGAGTATACAGAAAGGC | 0.714 | 0.605 | -0.189 | 0.771 | 0.139 | 1.68 | 0.892 | 0.732 | 0.508 | 0.523
CGTCCACGGTCAGAGAGGTCAGTGAATGCCGAGT | 2.16 | 1.89 | 1.45 | 1.77 | -0.73 | 2.33 | 0.382 | 0.996 | -0.638 | 0.247
TCTAGCAGGTCAGAGGGTCACTCAAGAGGTACGG | 4.13 | 3.26 | 0.192 | 2.87 | -0.436 | 4.54 | 4.39 | 5.27 | 3.71 | 5.21
GCTTGTAGATCAACGTTAAGAAAGACTAAGCTAA | -0.519 | -0.395 | -0.371 | -0.448 | -0.769 | -0.124 | 0.13 | -0.0429 | -0.364 | -0.214
CCTCGGAGGACAGAACGTCAGAGCTGTCCGCTTT | -0.455 | -0.498 | -0.707 | -1.16 | -1.1 | -1.32 | -0.391 | -1.32 | -1.28 | -1.56
CTTCCAAGGTCAATGCTAGGTCAGTGAAAGCATT | 6.83 | 5.58 | 3.58 | 4.25 | 1.7 | 5.14 | 4.42 | 4.73 | 1.5 | 3.45
GGAACGAGGGCAAGTTGTTAGCAGAGTTTGATGG | 0.972 | 0.498 | -0.221 | 0.541 | -0.646 | 1.84 | 0.863 | 1.04 | -0.161 | 0.479
CGTCAAAGTTCAAGGTGACGTAACAGAAAGCAGC | 6.62 | 5.96 | 2.8 | 3.49 | 0.846 | 4.92 | 4.71 | 5.65 | 2.12 | 4.45
GCGACTGGGCCATCAGCAGGTTACCATAACTTAA | -0.78 | -0.767 | -0.789 | -0.559 | -1.23 | 0.242 | 0.386 | -0.176 | -0.886 | -0.265
ATCTCTAGCTAACCAAGTTCAGTGAATGCCGAAC | -0.0786 | 0.353 | 0.78 | 0.261 | 0.798 | -0.0272 | -0.107 | -0.251 | -0.294 | -0.0743
ATATGTAGGTTAGCTGGGGTCATTCAGACTAGGC | 4.38 | 5.95 | 3.02 | 4.75 | 0.992 | 5.13 | 5.66 | 5.12 | 2.67 | 4.46
TCATATAGGTAAACAGGTGAAAGGCCGTAAGTTA | 1.02 | 0.944 | 0.383 | 0.971 | 0.244 | 3.2 | 5.16 | 4.67 | 4.73 | 5.29
CGTCAAAGTTCCACTAAGGTAACGTAAAGCACGC | 0.0989 | -0.0438 | -0.0633 | 0.0124 | 0.0274 | 0.268 | 0.459 | 0.573 | -0.0574 | 0.281
